# This is part of a sample that, as a whole, favours compounds with a hit. Of some 79,000 tested, about 15% had one in any assay. A number with no mark means an inactive call. Activity calls are given as the source filed them. Rule as the data show it: active = growth inhibition above about 70%; inactive = the rest.
# Key:
# [1] = NCI Yeast Anticancer Drug Screen. Data for the mec2-1 strain (AID 157); settings: S. cerevisiae mec2-1 strain, hits give high values
# In short: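 Compounds were applied to mec2-1 yeast cells. Their growth was then compared with that of vehicle-treated cultures to give growth inhibition.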
# [2] = NCI Yeast Anticancer Drug Screen. Data for the rad14 strain (AID 159);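 also: 0% = growth of vehicle-treated control cultures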; settings: S. cerevisiae rad14 strain growth inhibition, hits give high values
# In short: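 Growth inhibition vs vehicle controls; genetically altered yeast strain (DNA damage repair defect) treated with test compounds.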
# [3] = NCI Yeast Anticancer Drug Screen. Data for the sgs1 mgt1 strain (AID 161);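 also: 0% = growth of cultures given vehicle only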; settings: S. cerevisiae sgs1 mgt1 strain, hits give high values
# In short: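 Percent growth inhibition was derived by comparing compound-exposed mutant yeast with vehicle-exposed cultures. The strain carries alterations in DNA damage repair.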
# [4] = NCI Yeast Anticancer Drug Screen. Data for the CLN2oe strain (AID 163);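 also: 0% = growth of vehicle-only control cultures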; settings: S. cerevisiae CLN2oe strain, hits give high values
# In short: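 Cells of an engineered yeast line with disturbed cell-cycle regulation are treated with compound. Inhibition of growth is then calculated relative to the vehicle-treated reference.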
# [5] = NCI Yeast Anticancer Drug Screen. Data for the cln2 rad14 strain (AID 165);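 also: 0% = growth equal to vehicle treated cultures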; settings: S. cerevisiae cln2 rad14 strain, hits give high values
# In short: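 Strain: cln2 rad14 yeast, altered in cell cycle control and DNA damage repair. Read-out: growth inhibition vs vehicle.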
# [6] = NCI Yeast Anticancer Drug Screen. Data for the bub3 strain (AID 167); settings: S. cerevisiae bub3 mutant strain, hits give high values
# In short: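 Readout: yeast growth inhibition, expressed relative to vehicle-only wells. The test organism is a mutant strain from a panel with lesions in DNA repair or checkpoint genes.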
# [7] = NCI Yeast Anticancer Drug Screen. Data for the wt2 strain (AID 169);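 also: 0% = growth of vehicle-treated yeast cultures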; settings: S. cerevisiae wt2 strain growth inhibition, hits give high values
# In short: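 Growth of compound-treated yeast is measured and expressed as inhibition relative to vehicle-only controls.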
# [8] = NCI Yeast Anticancer Drug Screen. Data for the mlh1 strain (AID 171);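 also: 0% = growth of vehicle-treated control cultures of the same strain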; settings: S. cerevisiae mlh1 strain growth inhibition, hits give high values
# In short: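 Test agents were incubated with yeast bearing a defined DNA damage repair or cell cycle control alteration; values are growth inhibition normalised to vehicle-treated cultures.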
# [9] = NCI Yeast Anticancer Drug Screen. Data for the sgs1 strain (AID 173);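 also: 0% = growth of vehicle-only control cultures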; settings: S. cerevisiae sgs1 mutant, hits give high values
# In short: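 Strain with an altered DNA repair or cell cycle pathway exposed to compound. Growth then measured. Value = inhibition versus vehicle control.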
# [10] = NCI Yeast Anticancer Drug Screen. Data for the mlh1 rad18 strain (AID 175); settings: S. cerevisiae mlh1 rad18 strain growth inhibition, hits give high values
# In short: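 A repair-deficient yeast strain is exposed to test compound, and growth is scored relative to vehicle-treated controls.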
# [11] = NCI Yeast Anticancer Drug Screen. Data for the rad18 strain (AID 177); settings: S. cerevisiae rad18 mutant growth inhibition, hits give high values
# In short: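 DNA-repair-defective yeast; compound treatment; growth inhibition scored against vehicle.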
# [12] = NCI Yeast Anticancer Drug Screen. Data for the rad52 strain (AID 147);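 also: 0% = growth of vehicle-treated control cultures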; settings: S. cerevisiae rad52 mutant growth inhibition, hits give high values
# In short: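 Growth of repair-deficient yeast cells was compared between compound-treated and vehicle-treated cultures to give percent inhibition.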
# [13] = NCI Yeast Anticancer Drug Screen. Data for the wt1 strain (AID 149);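 also: 0% = growth of vehicle-treated wt1 cultures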; settings: S. cerevisiae wt1 strain (SPY 50644) growth inhibition, hits give high values
# In short: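 Growth inhibition read against vehicle controls after compound exposure of the wt1 yeast strain.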
# [14] = NCI Yeast Anticancer Drug Screen. Data for the mgt1 strain (AID 153); settings: S. cerevisiae mgt1 mutant growth inhibition, hits give high values
# In short: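 Compounds were applied to mgt1 mutant yeast, and growth was then compared against vehicle-treated control cultures to give percent inhibition.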
# [15] = NCI Yeast Anticancer Drug Screen. Data for the rad50 strain (AID 155);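 also: 0% = growth of vehicle-only cultures of the same strain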; settings: S. cerevisiae rad50 strain growth inhibition, hits give high values
# In short: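 Readout: growth inhibition relative to vehicle-treated cultures. Compound exposure was carried out in a genetically defined yeast strain deficient in DNA damage repair.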
# [16] = at 5.0 µM (retest, dose inferred, filed as 0.5)
# [17] = at 50.0 µM (retest, dose inferred, filed as 5.0)
smiles,measurement,setting,value
CCC(=O)OCCn1c2nc(=O)[nH]c(=O)c-2nc2cc(C)c(C)cc21,growth inhibition,[1]; at 100.0 µM,-1%
same,growth inhibition,[2]; at 1.2 µM,3%
same,growth inhibition,[2]; at 3.7 µM,0%
same,growth inhibition,[2]; at 11.0 µM,23%
same,growth inhibition,[2]; at 33.0 µM,14%
same,growth inhibition,[2]; at 100.0 µM,-3%
same,growth inhibition,[3]; [16],2%
same,growth inhibition,[3]; [17],91% (active)
same,growth inhibition,[3]; at 50.0 µM,57.5%
same,growth inhibition,[4]; at 1.2 µM,-7%
same,growth inhibition,[4]; at 3.7 µM,-5%
same,growth inhibition,[4]; at 11.0 µM,-3%
same,growth inhibition,[4]; at 33.0 µM,-5%
same,growth inhibition,[4]; at 100.0 µM,-2%
same,growth inhibition,[5]; [16],-1%
same,growth inhibition,[5]; [17],3%
same,growth inhibition,[5]; at 50.0 µM,19.9%
same,growth inhibition,[6]; at 1.2 µM,-7%
same,growth inhibition,[6]; at 3.7 µM,-4%
same,growth inhibition,[6]; [16],-2%
same,growth inhibition,[6]; at 11.0 µM,-5%
same,growth inhibition,[6]; at 33.0 µM,5%
same,growth inhibition,[6]; [17],10%
same,growth inhibition,[6]; at 50.0 µM,3.15%
same,growth inhibition,[6]; at 100.0 µM,35%
same,growth inhibition,[7]; at 1.2 µM,-8%
same,growth inhibition,[7]; at 3.7 µM,-1%
same,growth inhibition,[7]; at 11.0 µM,20%
same,growth inhibition,[7]; at 33.0 µM,85% (active)
same,growth inhibition,[7]; at 100.0 µM,93% (active)
same,growth inhibition,[8]; at 1.2 µM,-11%
same,growth inhibition,[8]; at 3.7 µM,-6%
same,growth inhibition,[8]; at 11.0 µM,-5%
same,growth inhibition,[8]; at 33.0 µM,65%
same,growth inhibition,[8]; at 100.0 µM,86% (active)
same,growth inhibition,[9]; at 1.2 µM,-15%
same,growth inhibition,[9]; at 3.7 µM,-7%
same,growth inhibition,[9]; at 11.0 µM,21%
same,growth inhibition,[9]; at 33.0 µM,83% (active)
same,growth inhibition,[9]; at 100.0 µM,94% (active)
same,growth inhibition,[10]; [16],5%
same,growth inhibition,[10]; [17],29%
same,growth inhibition,[10]; at 50.0 µM,21.1%
same,growth inhibition,[11]; at 1.2 µM,-3%
same,growth inhibition,[11]; at 3.7 µM,-1%
same,growth inhibition,[11]; at 11.0 µM,-1%
same,growth inhibition,[11]; at 33.0 µM,7%
same,growth inhibition,[11]; at 100.0 µM,11%
CN(C)C[C@H]1CC[C@@H](CN(C)C)C1=O,growth inhibition,[12]; at 1.2 µM,17%
same,growth inhibition,[12]; at 3.7 µM,24%
same,growth inhibition,[12]; at 11.0 µM,27%
same,growth inhibition,[12]; at 33.0 µM,39%
same,growth inhibition,[12]; at 100.0 µM,66%
same,growth inhibition,[13]; at 1.2 µM,24%
same,growth inhibition,[13]; at 3.7 µM,25%
same,growth inhibition,[13]; at 11.0 µM,25%
same,growth inhibition,[13]; at 33.0 µM,14%
same,growth inhibition,[13]; at 100.0 µM,47%
same,growth inhibition,[14]; at 1.2 µM,16%
same,growth inhibition,[14]; at 3.7 µM,20%
same,growth inhibition,[14]; at 11.0 µM,25%
same,growth inhibition,[14]; at 33.0 µM,30%
same,growth inhibition,[14]; at 100.0 µM,43%
same,growth inhibition,[15]; at 1.2 µM,11%
same,growth inhibition,[15]; at 3.7 µM,31%
same,growth inhibition,[15]; [16],5%
same,growth inhibition,[15]; at 11.0 µM,22%
same,growth inhibition,[15]; at 33.0 µM,37%
same,growth inhibition,[15]; [17],36%
same,growth inhibition,[15]; at 50.0 µM,70%
same,growth inhibition,[15]; at 100.0 µM,78% (active)
same,growth inhibition,[1]; at 1.2 µM,13%
same,growth inhibition,[1]; at 3.7 µM,20%
same,growth inhibition,[1]; [16],9%
same,growth inhibition,[1]; at 11.0 µM,16%
same,growth inhibition,[1]; at 33.0 µM,28%
same,growth inhibition,[1]; [17],83% (active)
same,growth inhibition,[1]; at 50.0 µM,57.3%
same,growth inhibition,[1]; at 100.0 µM,49%
same,growth inhibition,[2]; at 1.2 µM,16%
same,growth inhibition,[2]; at 3.7 µM,20%
same,growth inhibition,[2]; at 11.0 µM,21%
same,growth inhibition,[2]; at 33.0 µM,30%
same,growth inhibition,[2]; at 100.0 µM,52%
same,growth inhibition,[3]; [16],1%
same,growth inhibition,[3]; [17],18%
same,growth inhibition,[3]; at 50.0 µM,38.4%
same,growth inhibition,[5]; [16],20%
same,growth inhibition,[5]; [17],14%
same,growth inhibition,[5]; at 50.0 µM,23.9%
same,growth inhibition,[6]; at 1.2 µM,17%
same,growth inhibition,[6]; at 3.7 µM,12%
same,growth inhibition,[6]; [16],9%
same,growth inhibition,[6]; at 11.0 µM,19%
same,growth inhibition,[6]; at 33.0 µM,29%
same,growth inhibition,[6]; [17],47%
same,growth inhibition,[6]; at 50.0 µM,34.5%
same,growth inhibition,[6]; at 100.0 µM,63%
same,growth inhibition,[7]; at 1.2 µM,-46%
same,growth inhibition,[7]; at 3.7 µM,-45%
same,growth inhibition,[7]; at 11.0 µM,-40%
same,growth inhibition,[7]; at 33.0 µM,7%
same,growth inhibition,[7]; at 100.0 µM,99% (active)
same,growth inhibition,[8]; at 1.2 µM,18%
same,growth inhibition,[8]; at 3.7 µM,32%
same,growth inhibition,[8]; at 11.0 µM,24%
same,growth inhibition,[8]; at 33.0 µM,36%
same,growth inhibition,[8]; at 100.0 µM,29%
same,growth inhibition,[9]; at 1.2 µM,15%
same,growth inhibition,[9]; at 3.7 µM,26%
same,growth inhibition,[9]; at 11.0 µM,30%
same,growth inhibition,[9]; at 33.0 µM,44%
same,growth inhibition,[9]; at 100.0 µM,81% (active)
same,growth inhibition,[10]; [16],7%
same,growth inhibition,[10]; [17],54%
same,growth inhibition,[10]; at 50.0 µM,75% (active)
same,growth inhibition,[11]; at 1.2 µM,21%
same,growth inhibition,[11]; at 3.7 µM,21%
same,growth inhibition,[11]; at 11.0 µM,22%
same,growth inhibition,[11]; at 33.0 µM,36%
same,growth inhibition,[11]; at 100.0 µM,87% (active)
